Screens from PubChem BioAssay.
TMEM16A act: mouse TMEM16A channel activation, primary screen. Q8BHY3. HEK293 TMEM16A/YFP-H148Q/I152L, iodide quench fluorescence; stronger effect = lower value. B-score at 10 µM. actives 0.3% (n = 340,000). AID 623877;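 active = fluorescence-ratio B-score plate-corrected deviation score at least 3 library SD below zero, with starting fluorescence score within 5 deviations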;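 note: channel opened by trigger with iodide after compound preincubation; score built on the fluorescence ratio of max minus min over baseline; more negative score means more quench and so TMEM16A activation or potentiation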
CHT inh: inhibitors of human choline transporter CHT; actives 0.86% (n = 310,000); CHT-expressing cells, membrane potential dye, choline response; stronger effect = lower value; Q9GZV3; AID 488975; B-score at 10 µM;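 active = B-score over 3 SD under the library average, and starting fluorescence ratio not unusually high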;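 note: choline stimulus applied at its EC90 after an EC20 pre-addition; B-score computed on integrated fluorescence ratio after choline addition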
ANO1 block: inhibitors of mouse TMEM16A calcium-activated chloride channel; Q8BHY3; HEK293 TMEM16A/YFP iodide influx fluorescence, ionomycin; normalized B-score (activity score, 25-100; higher = stronger inhibition) at 10 µM; actives 1.2% (n = 310,000); AID 588511;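 active = ratio plate-corrected score three or more library SD toward inhibition, starting fluorescence score within five deviations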;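 note: score derived from kinetic fluorescence span divided by baseline fluorescence per well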
CHT allo act: allosteric activators of human choline transporter CHT; CHT-expressing cells, membrane potential dye, choline EC20; stronger effect = higher value; LV-AA mutant CHT in HEK293 cells; actives 0.49% (n = 310,000); Q9GZV3; B-score at 10 µM;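 active = initial fluorescence not abnormally high and integrated response B-score, plate-corrected, over 3 SD above library mean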
CHT activ conf: confirmation of human choline transporter (CHT) activators; shares compounds with CHT allo act; CHT-expressing cells, membrane potential dye fluorescence (FDSS); % of choline EC20–EC90 response window; HEK293 expressing CHT LV-AA mutant; choline added at its EC20; activation, % at 10 µM; actives 91% (n = 2,500); AID 504833;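 active = primary screen active, with duplicate mean activation above negative control mean plus 3 SD, cut at about 11% in these data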
HEK293 MP dye: counter-screen for CHT activators: effect in parental HEK293 cells; actives 62% (n = 2,500); shares compounds with CHT allo act; membrane potential dye fluorescence (FDSS); measured after EC20 choline addition; ratio readout change at 10 µM, hits read low;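 active = duplicate-averaged ratio beyond 3 SD from buffer wells, up or down, though filed actives are nearly all decreases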
Numbers stand for hits; . = inactive; / = no result shown. Only some compounds are listed: those with a hit (about 2.3% of all), similar ones and a draw of the others.

SMILES	TMEM16A act	CHT inh	ANO1 block	CHT allo act	CHT activ conf	HEK293 MP dye
NS(=O)(=O)c1ccc(CNC(=O)c2ccc(NS(=O)(=O)c3cccs3)cc2)cc1	.	/	/	/	/	/
COc1ccc(NC(=S)NC(C)c2ccncc2)cc1OC (stereo not given)	.	.	.	.	18.0	.
CCCCN(CC(=O)Nc1c(C)cccc1CC)C(=O)SCC	.	.	.	9.1	13	.
CCN1CC(C)(C)N(C(=O)c2ccccc2)CC1(C)C	.	/	/	/	/	/
CCc1nc2ccc(Cc3ccc4nc(CC)[nH]c4c3)cc2[nH]1	.	.	.	7.1	49	-52
COc1ccc(-c2cn(-c3ccc(OC)cc3)c3[n+]2-c2ccccc2CC3)cc1	.	.	.	9.5	53	.
COc1cccc(NC(=O)c2nc(SC)ncc2Cl)c1	.	.	.	.	/	/
CCOC(=O)/C(C#N)=C/c1c(N2CCN(C)CC2)nc2c(C)cccn2c1=O	.	.	.	.	46.2	-48.2
COc1cc(C(F)(F)F)ccc1C(=O)NCCc1ccco1	.	.	.	.	/	/
COc1ccc(-c2cn(-c3ccc(SC(F)F)cc3)c3[n+]2CCC3)cc1OC	.	.	.	6.3	32	-39
CN=c1scc(-c2ccc(Br)cc2)n1C	.	.	.	.	35	-44
COc1ccc(OC)c(C2CC(=O)C(C)C(c3cc(OC)ccc3OC)N2)c1 (stereo not given)	.	.	.	.	/	/
C=C(C)COc1cc2oc(=O)c(CC(=O)N3C[C@H]4C[C@@H](C3)c3cccc(=O)n3C4)c(C)c2cc1Cl	.	.	.	.	/	/
CS(=O)(=O)c1ccc(Cl)c(NC(=O)CN2CCN(S(=O)(=O)/C=C/c3ccccc3)CC2)c1	.	/	/	/	/	/
O=C(NCCCN1CCOCC1)c1cccc(S(=O)(=O)Nc2ccccc2Cl)c1	.	.	.	.	/	/
COc1cc(/C=C/C(=O)OCC(=O)NC(=O)C2COc3ccccc3O2)ccc1OC(F)F (stereo not given)	.	/	/	/	/	/
COc1ccc(C)cc1N1CC(C(=O)OCc2nc(N)nc(Nc3ccccc3C)n2)CC1=O (stereo not given)	.	/	/	/	/	/
N#Cc1c(N)oc(-c2ccccc2)c1-c1ccccc1	.	.	.	.	/	/
FC(F)Sc1ccc(-n2cc(-c3ccccc3)[n+]3c2CCC3)cc1	.	.	.	.	21	-40
COc1ccc(C(=O)OC2C(OC)OCC(O)C2O)cc1 (stereo not given)	.	/	/	/	/	/
CCOC(=O)c1sc(NC(=O)CSc2nc3c(c(-c4ccc(OC)cc4)c2C#N)CCCC3)c(C#N)c1C	.	.	.	.	/	/
COc1ccc(S(=O)(=O)Nc2cc3[nH]c(=O)oc3cc2C)cc1	/	.	.	.	/	/
O=C(CSCCc1ccccn1)Nc1ccccn1	.	.	.	.	/	/
Cc1cc(NCCNC2=CC(=O)CCC2)nc2ccccc12	.	.	.	.	48.0	-47.3
OC(C#CCCN1CCCCC1)(c1ccccc1)C1CCCCC1 (stereo not given)	.	.	.	7.5	18	.
SMILES	TMEM16A act	CHT inh	ANO1 block	CHT allo act	CHT activ conf	HEK293 MP dye
CCN(CC)CCCNC(=O)c1cc2c(=O)n(C)c3ccccc3c2n1C	.	.	.	6.7	49	-23
CCCCc1n(CC(=O)c2ccc(Cl)cc2)c2ccccc2[n+]1C	.	.	.	.	13.8	.
O=C(N/N=C/c1cccs1)c1cc(-c2ccncc2)nc2ccccc12	.	.	.	.	43.7	.
Cc1c(NC(=O)C(C)OC(=O)c2ccc([N+](=O)[O-])cc2Cl)c(=O)n(-c2ccccc2)n1C (stereo not given)	.	/	/	/	/	/
C(=N\Nc1ccc2nncn2n1)/c1ccccn1	.	.	.	.	23.6	-53.7
Cc1ccc2c(c1)S/C(=C/c1ccc[n+](C)c1)N2CCO	.	.	.	6.97	34.2	-49.3
CC(C)(Oc1ccc(Cl)cc1)C(=O)NCCN1C(=O)S/C(=C/c2cccnc2)C1=O	.	.	.	.	/	/
CC(C)(C)NCCOCCOc1ccccc1-c1ccccc1	.	.	.	.	/	/
CC[n+]1c(C)sc2cc(OC)ccc21	.	.	.	.	29.1	-61.6
